Measurements as given in PubChem BioAssay.
Active and inactive are the calls of the source. Unless noted, the rule behind the calls is not given here.

Assays:
[1] = system: XIP peptide (Xip251-270) binding; assay: small-molecule binders of XIP peptide, primary screen, biochemical, small-molecule microarray, fluorescence 635/667 nm, 0.1 µg/mL protein (AID 1182); conditions: fluorescent protein binding, 635 nm, higher = more signal, called active from +8 up or from −8 down
XIP peptide (Xip251-270) = assay: small-molecule binders of XIP peptide, primary screen, biochemical, small-molecule microarray, fluorescence 635/667 nm, 0.5 µg/mL protein (AID 1183); conditions: small-molecule microarray binding, fluorescence 635 nm; higher = more signal
[2] = Plasmodium falciparum growth inhibition, primary screen, strain 3D7, DAPI fluorescence, 100 nL (AID 1184);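 note: parasites grown inside human red blood cells in medium with human serum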; conditions: P. falciparum 3D7 growth, 3 d, higher = more signal
[3] = biological target: Homeobox protein Hox-A13 (Mus musculus) (UniProt Q62424); assay: inhibitors of HoxA13-DNA binding, primary screen, biochemical, fluorescence polarization, labeled oligonucleotide (AID 1185); conditions: 15 min, higher = more signal, called active from +8 up or from −8 down
[4] = inhibitors of hydroxyurea-induced Chk1 phosphorylation, primary screen, imaging, HeLa, phospho-Chk1 antibody, percent positive cells (AID 1186); conditions: hydroxyurea-induced phospho-Chk1 immunofluorescence imaging, higher = more signal
[5] = inhibitors of hydroxyurea-induced Chk1 phosphorylation, primary screen, imaging, HeLa, phospho-Chk1 nuclear intensity (AID 1187); conditions: hydroxyurea-induced phospho-Chk1 immunofluorescence imaging, higher = more signal

Chain of Homeobox protein Hox-A13 (Mus musculus) (Q62424 whole entry, looked up): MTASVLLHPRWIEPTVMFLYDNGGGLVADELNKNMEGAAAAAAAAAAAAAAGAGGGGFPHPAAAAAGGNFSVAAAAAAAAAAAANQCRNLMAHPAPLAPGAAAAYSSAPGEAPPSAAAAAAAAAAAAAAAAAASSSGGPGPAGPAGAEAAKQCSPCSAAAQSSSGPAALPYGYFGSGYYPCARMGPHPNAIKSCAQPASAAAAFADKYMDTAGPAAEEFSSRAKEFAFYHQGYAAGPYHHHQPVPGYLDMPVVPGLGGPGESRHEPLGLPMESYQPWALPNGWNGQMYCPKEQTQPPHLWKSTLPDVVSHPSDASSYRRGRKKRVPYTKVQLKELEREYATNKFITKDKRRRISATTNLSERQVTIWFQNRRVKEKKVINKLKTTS

Compound	composite z-score [1]	composite z-score (XIP peptide (Xip251-270))	z-score [2]	z-score [3]	z-score [4]	z-score [5]
Cc1ccc(S[C@]2(C(=O)NCC(F)(F)F)CC(=O)N(Cc3ccccc3Cl)[C@@H]2c2ccc(CO)cc2I)cc1	0.292 (inactive)	0.426	0.115	-2.61 (inactive)	0.395 (inactive)	0.92 (inactive)
CC(C)NC(=O)[C@@H]1c2ccccc2C(=O)N(CC23CC4CC(CC(C4)C2)C3)[C@H]1c1ccc(CO)cc1	0.166 (inactive)	0.661	-1.84	-4.68 (inactive)	-0.111 (inactive)	-0.0146 (inactive)
CCCCC(=C=CC[C@H](O)c1ccccc1OCCO)C[C@H](O)COCc1ccccc1	1.03 (inactive)	-0.765	-1.21	-4.61 (inactive)	-0.15 (inactive)	0.18 (inactive)
NC(=O)NCC#Cc1ccc2c(c1)[C@]1(C(=O)N2)[C@H](c2ccc(O)cc2)N2[C@H](c3ccccc3)[C@H](c3ccccc3)OC(=O)[C@H]2[C@@H]1C(=O)N1CCCCCCC1	0.145 (inactive)	0.469	0.308	1.52 (inactive)	-0.374 (inactive)	-0.693 (inactive)
CC(C)C[C@@H]1NC(=O)[C@H]2C[C@@H](C(=O)NCCCCCCN(C)C)[C@@H](c3cccc(OCCO)c3)N2C1=O	2.09 (inactive)	0.905	0.063	-4 (inactive)	-0.111 (inactive)	0.186 (inactive)
CC(C)(C)N1CC=CC23O[C@@H]4C=CCCOC(=O)C4[C@H]2C(=O)N(CCCCCO)[C@@H]3C1=O (stereo partly specified)	0.615 (inactive)	0.12	0.519	-4.56 (inactive)	-1.05 (inactive)	-1.13 (inactive)
